tested on: Plasmodium falciparum; experiment: GSK_TCMDC: Inhibition of Plasmodium falciparum Dd2 in whole red blood cells, using parasite LDH activity as an index of growth. Test compounds present at 2uM; format: functional

| SMILES | Inhibition |
| --- | --- |
| CC(C)COc1ccc(Cl)cc1Cc1nc(-c2nc3cccc(CN4CCN(C)CC4)c3[nH]2)cs1 | 30% |
| CCOC(=O)c1ccc(NC(=O)N[C@@H](Cc2ccccc2)C(=O)NC2CCN(Cc3ccc(O)cc3)C2)cc1 (stereo partly specified) | 2% |
| Cc1ccc(Nc2nccc(NCC(O)c3cccc(F)c3)n2)cc1 (stereo unspecified) | 26% |
| COc1cc2nc(Nc3ccc4c(ccn4Cc4ccccc4)c3)nc(Nc3ccc4c(ccn4Cc4ccccc4)c3)c2cc1OC | 80% |
| Cc1nn(-c2ccnc3cc(Cl)ccc23)c(C)c1C(=O)NCc1cc(Cl)cc(Cl)c1 | 53% |
| CCCN1CCN(Cc2ccc(C(=O)Nc3ccc(Cl)cc3)cc2)CC1.O=C(O)C(F)(F)F | 14% |
| Cc1cc(OCCCN2CCCCC2)ccc1NC(=O)COc1ccc(Cl)cc1C(=O)c1cc(C#N)cc(C(F)(F)F)c1 | 7% |
| O=C(Nc1cccc(Cl)c1)N[C@H]1CCN(Cc2ccc(OCCCN3CCCCC3)cc2)C1 | 0% |
| Cc1ccc(-c2cccc3c(NC(=O)Nc4ccc5nccc(N6CCN(C)CC6)c5c4)cccc23)cn1.Cl | 89% |
| Cl.Clc1ccc(OCc2ccccc2)c(Cc2ccc(-c3nc4cnccc4[nH]3)o2)c1 | 6% |
| O=C(Nc1cccc(CN2CCCN(Cc3ccsc3)CC2)c1)c1ccc(Cl)c(Cl)c1.O=C(O)C(F)(F)F | 20% |
| Cc1cc(C)c2ncc(C(=O)O)c(O)c2c1 | 60% |
| CCC(CC)C(CC(=O)NC(C)(C)CCc1ccccc1OC)Nc1ccc(C#N)c2ccccc12 (stereo unspecified) | 91% |
| CN1CCN(Cc2ccc(-c3ccc4c(Nc5cc(O)c(F)cc5Cl)ccnc4c3)o2)CC1 | 99% |
| Cn1ccc(C(=O)Nc2ccc3c(c2)CN(Cc2ccc(N4CCCC4)o2)CCC3)n1.O=CO | 72% |
| COc1cc(Nc2nccc(-c3c(-c4cccc(NC(=O)c5c(F)cccc5F)c4)nn4ccccc34)n2)cc(OC)c1OC | 98% |
| CCCCCc1ccc(N2C(N)=NC(N)=NC2(C)C)cc1.Cl | 1% |
| CN(Cc1cc(C(F)(F)F)cc(C(F)(F)F)c1)C(=O)C(Cc1ccc(F)cc1)C1CCCNC1 (stereo unspecified) | 89% |

| SMILES | Inhibition |
| --- | --- |
| Cl.NC(=O)c1cccc(Nc2nccc(Nc3ccc(Oc4cccc(Cl)c4)c(Cl)c3)n2)c1 | 12% |
| CC(=O)Nc1cccc(C(=O)Nc2ccc(-c3cccc(-c4nc5cc(C(F)(F)F)ccc5[nH]4)c3)cc2)c1 | 85% |
| Cl.Clc1ccc(C2CCN(CCCOc3ccc4c(c3)CCNCC4)CC2)cc1 | 28% |
| Cc1cccc2nc(-c3ccc(-c4ccc(CNC(C)C)cc4)cc3)[nH]c12.O=C(O)C(F)(F)F | 62% |
| CN(C)c1nc(NN=Cc2cc(Cl)ccc2O)nc(Nc2ccc(F)cc2)n1 | 46% |
| COc1ccc(NC(=O)/C=C/c2ccccc2Cl)cc1OCCN1CCC(O)(c2ccc(Cl)c(C(F)(F)F)c2)CC1.Cl | 9% |
| Cc1noc(-c2ccc(N3CCC(C(=O)N4CCN(C(C)C)CC4)CC3)cc2)n1.Cl | 0% |
| CC(Oc1c(C2CCN(CCCCNC(=O)c3ccc(-c4ccc(C#N)cc4)cc3)CC2)ccc2c1CCCC2)C(N)=O (stereo unspecified) | 83% |
| COc1cc(NC(=O)N2CCOC(CCN3CCC4(CCc5ccccc54)CC3)(c3ccc(Cl)c(Cl)c3)C2)cc(OC)c1 (stereo unspecified) | 50% |
| O=C(O)C(F)(F)F.c1cc(CN2CCN(c3ccncc3)CC2)cc(-c2cccc(-c3nc4ccccc4[nH]3)c2)c1 | 98% |
| O=C(O)C(F)(F)F.O=S(=O)(/C=C/c1ccccc1)N(Cc1ccc(-c2ccc(CNCCc3ccccn3)cc2)cc1)CC1CCCCN1 (stereo unspecified) | 97% |
| Fc1cccc(C=NN=c2cc[nH]c3ccccc23)c1 | 72% |
| COc1ccccc1-c1nc2nc(N)nc(N)c2nc1-c1ccccc1OC | 1% |
| CC[C@H]1CN(C/C=C/c2ccc(OC)cc2)CC[C@H]1CCCc1ccnc2ccc(O)cc12 | 72% |
| CC(C)=CCc1c(-c2ccc(O)cc2O)oc2c3c(cc(O)c2c1=O)OC(C)(C)C=C3 [MORUSIN] | 8% |
| Cc1cccc2nc(-c3ccc(-c4cccc(CN5CCCC(N)C5)c4)s3)[nH]c12.O=C(O)C(F)(F)F (stereo unspecified) | 94% |
| CNC(=O)/C=C/c1cc(NC(=O)Nc2cc(C)nc3c(F)cccc23)ccc1OC | 70% |
| CN(C)c1ccc(-c2csc(C(=O)NC3CCCCN(CCC(C)(C)C)C3)c2)cc1.O=C(O)C(F)(F)F (stereo unspecified) | 68% |
